Source: PubChem BioAssay (NCI)
The panel holds about 83,000 compounds, 20% with a hit somewhere; the sample as a whole holds those more often.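 Step 1: grow cells in 96-well plates. Step 2: add test compound at a single concentration. Step 3: incubate 48 h. Step 4: record percent growth.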 Values without a mark were called inactive. Activity calls are given as the source filed them. Rule for the calls: active = growth percent below 10; inactive = the rest.

What was measured:
Assay in all cases: NCI-60 one-dose screen, 48 h (100 = growth as untreated, 0 = no growth, -100 = all killed)
Settings in all cases: 10 µM unless noted
NCI-H23 lung = system: NCI-H23 lung
NCI-H226 lung = system: NCI-H226 lung
NCI-H322M lung = system: NCI-H322M lung
HOP-62 NSCLC = system: HOP-62 NSCLC
HOP-92 NSCLC = system: HOP-92 NSCLC
NCI-H522 lung = system: NCI-H522 lung
A549/ATCC NSCLC = system: A549/ATCC NSCLC
786-0 renal = system: 786-0 renal
COLO 205 colon = system: COLO 205 colon
DU-145 prostate = system: DU-145 prostate
K-562 leukemia = system: K-562 leukemia
MALME-3M melanoma = system: MALME-3M melanoma
MDA-MB-231 breast = system: MDA-MB-231 breast
RXF 393 renal = system: RXF 393 renal
SF-268 CNS = system: SF-268 CNS
SF-295 CNS = system: SF-295 CNS
SF-539 CNS = system: SF-539 CNS
UACC-257 melanoma = system: UACC-257 melanoma
M14 melanoma = system: M14 melanoma
NCI-H460 lung = system: NCI-H460 lung

SMILES | growth (NCI-H23 lung) | growth (NCI-H226 lung) | growth (NCI-H322M lung) | growth (HOP-62 NSCLC) | growth (HOP-92 NSCLC) | growth (NCI-H522 lung) | growth (A549/ATCC NSCLC) | growth (786-0 renal) | growth (COLO 205 colon) | growth (DU-145 prostate) | growth (K-562 leukemia) | growth (MALME-3M melanoma) | growth (MDA-MB-231 breast) | growth (RXF 393 renal) | growth (SF-268 CNS) | growth (SF-295 CNS) | growth (SF-539 CNS) | growth (UACC-257 melanoma) | growth (M14 melanoma) | growth (NCI-H460 lung)
CC(C)(C)n1cc(-c2ccnc(NCCCNS(=O)(=O)c3ccc(F)cc3)c2)c(-c2cccc(F)c2)n1 | 67.5% | 60.1% | 91.3% | 92.2% | 67.5% | 57.2% | 43.5% | 66.7% | 32.6% | 77.7% | 18.1% | 85.4% | 75.6% | 68% | 74.3% | 74% | 68.7% | 89.2% | 53.8% | 
Brc1ccc(-n2cc(-c3nn[nH]n3)c(-c3cccs3)n2)cc1 | 92.9% | 80.2% | 91.9% | 91.3% | 88.2% | 88% | 89.1% | 96.6% | 117% | 107% | 100% | 93.7% | 88.1% | 105% | 100% | 95.3% | 96% | 96.1% | 95.9% | 
COC(=O)c1c2c(c[n+]([O-])c1C)C(=O)C(NCc1ccccc1)=CC2=O | -34.1% (active) | -9.27% (active) | -8.65% (active) | 4.14% (active) | -29.7% (active) | -30.5% (active) | -19.8% (active) | 10.5% | -52.5% (active) | -87.1% (active) | 1.41% (active) | -93.4% (active) | -3.95% (active) | -26% (active) | -13.9% (active) | -45.3% (active) | -71.7% (active) | -81.5% (active) | -77.8% (active) | 
CS(=O)(=O)C1=CN(CCO)C(=O)N2CCCN=C12 | 95.7% | 96.6% | 93.1% | 92.4% | 101% | 94.8% | 98.7% | 99.5% | 97.8% | 105% | 118% | 96.2% | 98.6% | 106% | 97.2% | 105% | 102% | 105% | 98.9% | 
O=[N+]([O-])c1ccc(S(=O)(=O)N2CCN(C3=NS(=O)(=O)c4ccccc4N3c3ccccc3)CC2)cc1 | 87.2% | 104% | 99.6% | 99.7% | -0.794% (active) |  | 96.3% | 96.7% | 117% | 117% | 84.9% | 106% | 99.2% | 91.7% | 101% | 91.2% | 103% | 101% | 113% | 
CN(CCOc1ccc(C#N)cc1)CCOc1ccc(C#N)cc1 | 56.5% | 62% | 87.1% | 46% | 63.3% | 86.6% | 60.2% | 26.3% |  | 94.3% | 101% | 76.5% | 71.2% | 53.7% | 103% | 483% | 96.1% | 65.8% | 65.2% | 
N#Cc1nc(-c2ccccc2)oc1S(=O)(=O)N1CCOCC1 | 89.9% | 102% | 100% | 97.9% | 108% |  | 94.5% | 88% | 0.0605% (active) | 103% | 5.21% (active) | 39.6% | 98.3% | 91% | 108% | 98.5% | 101% | 92.8% | 61.7% | 
COc1ccc2c(O)c(/C=C3\N=Nc4ccccc43)oc2c1C[C@@H]1CCNC[C@H]1F | 70.2% | 58.3% | 87.6% | 71.4% | 65.1% | 58.1% | 35.8% | -62.9% (active) | 58.2% | 78.6% | -37.6% (active) | 52.9% | 15.4% | 80.5% | 50.3% | 79.2% | -82.9% (active) | 77.2% | 51.6% | 
CC1(C)CCC(S(=O)(=O)c2ccc3c(c2)/C(=N\O)c2cc(S(=O)(=O)N4CCC(O)(c5cccc(C(F)(F)F)c5)CC4)ccc2-3)CC1 | -48.7% (active) | -55.9% (active) | -38.5% (active) | -92.1% (active) | -36% (active) | -81.4% (active) | -83.9% (active) | -87.3% (active) | -90% (active) | -83.8% (active) | -70.2% (active) | -79% (active) | -68.7% (active) | -85.4% (active) | -71.2% (active) | -64.8% (active) | -82.1% (active) | -69.9% (active) | -74.8% (active) | 
O=C1/C(=C\c2cn(-c3ccccc3)nc2-c2ccc(-c3cccs3)cc2)CCc2ccccc21 | 71.4% | 74.4% | 98.5% | 75.5% | 78.7% | 24.7% | 60.4% | 73.2% | 74.6% | 85.8% | 17.6% | 65.4% | 67.5% | 58.1% | 70.5% | 54.8% | 72% | 83.3% | 39.1% | 
CCNc1cc(-c2cccc(OC(F)(F)F)c2)nc2ccc(N3CCCC3)cc12 | 7.13% (active) | 37.3% | 22.1% | -10.1% (active) | -6.27% (active) |  | 10.3% | -18.4% (active) |  | 28.6% | 4.34% (active) | -32.2% (active) | 15.3% | 33.7% | 48.8% | 23.6% | 48.9% | 11.1% | 7.92% (active) | 1.03% (active)
CCOC(=O)C(=Cc1cccc(Cl)c1)C(=O)OCC | 57.2% | -65.4% (active) | 84.2% | 85.2% | 13.2% | -42.9% (active) | 46.9% | 7.82% (active) | -2.83% (active) | 28% | -11.1% (active) | -27.5% (active) | 1.37% (active) | -27.8% (active) | 26.4% | 77.2% | 9.28% (active) | 26.1% | 11.9% | 
O=C1Nc2ccc(I)cc2C1=O | 89.7% | 92.8% | 107% | 84.4% | 104% | 93.4% | 88.7% | 109% | 88.9% | 106% | 107% | 110% | 93.5% | 91.4% | 110% | 99.1% | 100% | -28.4% (active) | 95.9% | 
O=C(N/N=C/c1ccc(F)cc1)c1ccc(C(F)(F)F)nc1Nc1cccc(C(F)(F)F)c1 | 11.3% | 9.45% (active) | -14.5% (active) | -14.1% (active) | -25.2% (active) | -15.9% (active) | -10.9% (active) | -29.7% (active) | 7.69% (active) | 17.9% | -6.25% (active) | 2.96% (active) | -11.5% (active) | -10.7% (active) | 9.8% (active) | -44.5% (active) | -0.388% (active) | -2.34% (active) | 19.9% | 
COC(C(=O)[C@@H](O)[C@@H](C)O)[C@@H]1Cc2cc3cc(O[C@H]4C[C@@H](O[C@H]5C[C@@H](O)[C@H](O)C(C)O5)[C@H](O)C(C)O4)c(C)c(O)c3c(O)c2C(=O)[C@H]1O[C@H]1C[C@@H](O[C@H]2C[C@@H](O[C@H]3C[C@@H](O)[C@H](OC)C(C)O3)[C@@H](O)C(C)O2)[C@H](O)C(C)O1 (some centres undefined) | -30.6% (active) | 7.45% (active) | 5.34% (active) | -6.87% (active) | -2.22% (active) | -26.8% (active) | 3.24% (active) | 4.65% (active) | -44.4% (active) | 12% | 5.99% (active) | -30.7% (active) | 17.2% | -55.4% (active) | 14.2% | 8.2% (active) | -23.6% (active) | -21.7% (active) | -17.9% (active) | 
CC(C)N1CCN(Cc2ccc3c(NNC(=O)c4ccccc4)nc4cc(F)ccc4n23)CC1 | 28.6% | 14.5% | 29.3% | 24.9% | 49% |  | 16.2% | 34.2% | 17.1% | 30.8% | 15.7% | 25% | 43.1% | 37.7% | 24.1% | 16.5% | 10.5% | 12.4% | 6.58% (active) | 
